Experimental findings from PubChem BioAssay AID1463 (National Center for Advancing Translational Sciences (NCATS), 2008) are described below.

Hit rate of the full screen: of about 280,000 compounds, about 2,600 (0.93%) were called active. About 8% were inconclusive and are not listed. Shown is part of a subset that was picked to be rich in actives. Unmarked numbers belong to inactive results. Calls come from the whole dose curve; as a rule, active = well fitted curve in the direction sought with a large enough effect; inconclusive = small, poorly fitted or top-dose-only effect; inactive = flat fitted curve, though single readings scatter.
% is set by controls: 0 for no effect and ±100 for the full control effect; potency is the fitted concentration of half-maximal effect; tags give direction and shape of the fitted curve or compound fluorescence and quenching.

This test in a line: Counterscreen qHTS for Inhibitors of Tau Fibril Formation, Fluorescence Polarization. Note: nearly all actives have a fitted effect of over 55% in size. The conditions noted are these: tau K18 P301L (four-repeat tau fragment) Alexa594 fluorescence, heparin fibrillization; series mostly up to 57.7 µM; activity change, negative = decrease: at the top concentration. From the text:
NIH Molecular Libraries Probe Production Network [MLPCN]
NIH Chemical Genomics Center [NCGC]
Assay Provider: Carlo Ballatore, University of Pennsylvania
The microtubule-associated protein tau is an abundant protein in the axons of neurons that stabilizes microtubules. With its ability to modulate microtubule dynamics, tau contributes directly or indirectly, to key structural and regulatory cellular functions. Particularly important is the influence tau exerts on axonal transport, which allows signaling molecules, trophic factors and other essential cellular constituents to travel along the axons. Under pathological conditions, tau becomes sequestered into insoluble aggregates called neurofibrillary tangles. This phenomenon is believed to have pathological consequences by promoting axonal transport deficits that ultimately lead to synaptic dysfunction and neuronal loss. To identify inhibitors of tau aggregation, a heparin-induced tau fibril formation assay was used that employed a recombinantly expressed fragment of tau, K18 (Q242-E372), bearing a P301L mutation (Gustke et al. 1994; Hong et al. 1998). […] Total fluorescence (555 nm excitation and 632 nm emission) was measured to identify fluorescent or absorbent compounds at this wavelength. Such compounds may be artifacts that interfere with the Alexa 594 Tau fluorescence polarization assay.
Gustke, N., B. Trinczek, et al. (1994). "Domains of tau protein and interactions with microtubules." Biochemistry 33(32): 9511-22.
Hong, M., V. Zhukareva, et al. (1998).
Li, W. and V. M. Lee (2006). "Characterization of two VQIXXK motifs for tau fibrillization in vitro." Biochemistry 45(51): 15692-701.
von Bergen, M., S. Barghorn, et al. (2001). "Mutations of tau protein in frontotemporal dementia promote aggregation of paired helical filaments by enhancing local beta-structure." J Biol Chem 276(51): 48165-74.
NCGC Assay Protocol Summary:
For screening, 2 uL/well human K18 P301L (15 uM unlabeled and 0.24 uM Alexa 594-labeled tau final concentrations) in reagent buffer (100 mM sodium acetate pH 7) was dispensed into black solid 1536-well plates (Grenier) using a solenoid-based dispenser. Following transfer of 23 nL compound or DMSO vehicle by a pin tool, 2 uL/well heparin (20 uM final concentration) in reagent buffer was added and the plate centrifuged 15 s at 1000 RPM. Plates were incubated 6 hr at 37 C and then 1 uL/well ThT (30 uM final concentration) was added. After a 1 hr ambient incubation, the plates were read by an Envision (Perkin Elmer) to monitor Alexa 594 FP (555 nm excitation and 632 nm emission).
Keywords: NIH Roadmap, MLPCN, MLI, MLSMR, NCGC, qHTS, tau, tauopathies, Alzheimer's disease, fibril, neurodegeneration, aggregation
In the case of `CC(C)S(=O)(=O)c1csc(NC(=O)Nc2ccc(Cl)cc2)c1Cl`, the Potency was 25.1 µM [quencher] (active).
In the case of `CCCCn1c(CNC(=O)C23CC4CC(CC(C4)C2)C3)nnc1SCC(=O)Nc1ccc(C)cc1`, the “activity change, negative = decrease” value is -19.1%.
The same measure, in the same setting: in the case of `O=C1Cc2cc(S(=O)(=O)Nc3ccc(OC(F)(F)F)cc3)cc3c2N1CCC3` it was -22.8%; in that of `Cc1ccccc1CNC(=O)c1cccc(NC(=O)c2nsc3ccccc23)c1`, -28.9%; in that of `COc1ccc(Cl)cc1NC(=O)c1oc(C)nc1C`, -2.19%.
On the same count and under the same terms, in the case of `CCc1ccc(CN(Cc2ccco2)C(=O)c2ccccc2Cl)cc1` it was -6.34%; in that of `O=C(CCN1C(=O)c2ccccc2C1=O)Nc1ccncc1`, 8.74%.
As for `COc1ccc(Cl)cc1NC(=O)c1sc2nc3c(cc2c1N)CN(C)CC3`, the Potency was 10 µM [quencher] (active).
On to `CCOc1ccccc1CNC(=O)c1cnc2c(-c3ccc(OCC)c(OCC)c3)c(C)nn2c1C`, for which the “activity change, negative = decrease” value was -23.8%.
In the case of `CC(C)(C)OC(=O)N1CCC(c2c(C(=O)N3CCc4ccccc4C3)cnn2-c2ccc(F)cc2)CC1`, the “activity change, negative = decrease” value was -6.75%.
As to `CSC(=S)N/N=C/c1c[nH]c2ccccc12`, the Potency was 12.6 µM [quencher] (active).
Regarding `COc1ccccc1CSc1ncc(-c2ccc([N+](=O)[O-])cc2)[nH]1`, the Potency was 28.2 µM [quencher] (active).
As to `Cc1cc(Nc2ccccc2)n(CCC#N)n1`, the “activity change, negative = decrease” value was 4.45%.
With `CCOc1cc(C2C(C(=O)Nc3ccc(OC)cc3)=C(C)Nc3nc(SC)nn32)ccc1O` (centres undefined), the “activity change, negative = decrease” value was -21.9%.
With `COc1ccc2[nH]cc(CCNc3nc(-c4cccc(NS(C)(=O)=O)c4)nc4ccccc34)c2c1`, the Potency was 28.2 µM [quencher] (active).
`CC(C)(C)c1ccc(C(=O)NCCC(=O)NCc2ccco2)cc1`: the Potency is 14.1 µM [quencher] (active).
On to `O=C(Cn1c(=O)n(-c2ccc(F)cc2)c(=O)c2sccc21)Nc1cccc(C(F)(F)F)c1`, for which the “activity change, negative = decrease” value is -26.6%.
Same read-out and setting: in the case of `CCN(c1ccc(Cl)cc1)S(=O)(=O)c1nnc(NC(=O)c2ccco2)s1` it was -2.62%.
Still for that read-out and setting: in the case of `CCOC(=O)c1ccc(NC(=O)CCS(=O)(=O)c2ccc(C)cc2)cc1` it was -9.69%; in that of `CC(NC(=O)COC(=O)c1ccc2c(c1)OCO2)c1ccccc1` (centres undefined), -7.88%.
As for `Cc1cc2c(cc3c(SCc4nc(-c5ccccc5)oc4C)nnc(C)n32)o1`, the “activity change, negative = decrease” value is -15.1%.
With `CCc1ccc(NC(=O)c2cc(S(=O)(=O)NC3CCCCCC3)ccc2F)cc1`, the “activity change, negative = decrease” value is -23.9%.
Turning to `CC1=Nc2cc(C(=O)NCc3ccc(C)cc3)ccc2Sc2ccc(Cl)cc21`, the “activity change, negative = decrease” value is -15.9%.
`COc1cccc(CC(=O)Nc2ccc(-c3csc(C)n3)cc2)c1`: the “activity change, negative = decrease” value was -18.4%.
Consider `Cc1cc(Nc2ccccc2)nc(N)n1`, for which the “activity change, negative = decrease” value is 1.59%.
With `O=C1c2ccccc2C(=O)N1CCc1nn[nH]n1`, the “activity change, negative = decrease” value is 4.43%.
On the same count and under the same terms, in the case of `Oc1ccc2ccccc2c1C=Nc1ccccc1` it was -20.7%.
With `Cn1c(C(=O)N2CCC(C(=O)N3CCN(c4ccccc4)CC3)CC2)cc2sccc21`, the “activity change, negative = decrease” value is -5.95%.
As for `Cc1ccccc1NC(=S)NNC(=O)c1cccc(Br)c1`, the “activity change, negative = decrease” value is -9.27%.
Regarding `O=C(Nc1cccc(Cl)c1)OCc1ccccn1`, the “activity change, negative = decrease” value is -16.9%.
With `Cc1ccc(Nc2c3c(nc4ccccc24)CCC3)cc1`, the “activity change, negative = decrease” value was -9.23%.
In the case of `CCN(CCCNC(=O)c1cc2c(=O)n(CC)c3ccccc3c2s1)Cc1ccccc1`, the “activity change, negative = decrease” value was -15.7%.
Turning to `N#C/C(=C/c1ccc(N2CCCCC2)o1)C(=O)NCCc1c[nH]c2ccccc12`, the Potency was 15.8 µM [quencher] (active).
Regarding `O=C(Nc1ccc2oc(-c3ccc4ccccc4c3)nc2c1)c1cccs1`, the “activity change, negative = decrease” value is -27.6%.
On to `COc1ccc(NC(=O)CCN2C(=O)/C(=C/c3ccc4c(c3)OCO4)SC2=S)cc1`, for which the “activity change, negative = decrease” value was -11.1%.
`CCOC(=O)c1[nH]c(C)c(CCC(=O)N2CCN(c3ccccc3)CC2)c1C`: the “activity change, negative = decrease” value was 0.33%.
Still for that read-out and setting: in the case of `Cc1ccc(NC(=O)CSc2nc3ccccc3c3nc(CCn4cncc4C)nn23)cc1F` it was 4.76%; in that of `CC1CCN(CCC(=O)Nc2ccccc2)CC1`, -2.65%.
As to `CCCn1c2ccccc2c2cnn(CC(=O)N(C)c3ccccc3CC)c(=O)c21`, the “activity change, negative = decrease” value was -16.4%.
`CCN(CCCNC(=O)c1ccc(Sc2ccc(C)cc2)c(NC(C)=O)c1)c1cccc(C)c1`: the “activity change, negative = decrease” value was -23.8%.
As to `COc1ccc(Nc2nc(Cl)nc(NCc3ccco3)n2)cc1`, the “activity change, negative = decrease” value is -5.38%.
Turning to `CCOC(=O)Cn1c(=O)n(C2CCCCC2)c2nc(-c3cccc(OC)c3)nc(C(N)=O)c21`, the “activity change, negative = decrease” value is -8.8%.
Turning to `CC(C)Cn1c(C2CC(=O)N(c3ccccc3Cl)C2)nc2ccccc21` (centres undefined), the “activity change, negative = decrease” value was -3.59%.
On the same count and under the same terms, in the case of `CCN1CCN(C(=O)c2cc3cc4ccc(OC)cc4nc3s2)CC1` it was -7.15%.
Consider `Cc1cccc(C(=O)Nc2ccc(-c3nc4ncccc4o3)cc2C)c1`, for which the “activity change, negative = decrease” value is -4.09%.
Same read-out and setting: in the case of `O=C(COc1ccccc1)NCc1ccc2c(c1)CCN2C(=O)c1ccc(F)cc1` it was -9.29%.
For `O=c1oc2ccccc2cc1-c1csc(Nc2ccc(O)cc2)n1`, the Potency was 14.1 µM [quencher] (active).
For the compound `Cc1ccc(C)c(N2CCN(C(=O)Cn3ncc4c(=O)oc5ccc(C)cc5c43)CC2)c1`, the “activity change, negative = decrease” value is -10.9%.
Regarding `CCN(CCCNC(=O)c1cc2cc3cc(OC)ccc3nc2s1)c1ccccc1`, the Potency was 4.47 µM [quencher] (active).
